Results taken from PubChem BioAssay (NCI).
The panel holds about 83,000 compounds, 20% with a hit somewhere; the sample as a whole holds those more often.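 Each cell line was grown in a 96-well plate and treated with one concentration of compound for 48 hours. Values below 10 were considered active.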 Active and inactive are the calls of the source.

test system: HL-60(TB) leukemia; assay: NCI-60 one-dose screen, 48 h (100 = growth as untreated, 0 = no growth, -100 = all killed); conditions: 10 µM unless noted

SMILES	growth
C=C1C(=O)O[C@H]2[C@H]1CC/C(COC(=O)c1ccc3ccccc3c1)=C\CC[C@@]1(C)O[C@@H]21	-53.5% (active)
COc1cccc(NC(=O)c2cccc(C3CCc4c(cc(OC)c(OC)c4OC)O3)c2)c1 (stereo not given)	44.2% (inactive)
COc1cc(Nc2ncnc(Nc3ccc4c(n3)NC(=O)C(C)(C)O4)n2)cc(OC)c1OC	46.8% (inactive)
O=c1[nH]c(=O)[nH]c(=S)[nH]1	102% (inactive)
COc1ccccc1C(=O)NC(=S)Nc1ccc(-c2nc3ccccc3[nH]2)cc1	59.7% (inactive)
CCOP(=O)(NC(c1ccccc1)c1ccccc1)OCC	101% (inactive)
O=C(/C=C/c1ccc(F)cc1)Nc1ncc(Cc2ccc(F)cc2)s1	-26.6% (active)
CC1(C)N=C(N)N=C(N)N1c1cccc(CCCCOc2ccccc2)c1	13.6% (inactive)
C=CC(=O)OC1CCC(C(C)(C)CC)CC1 (stereo not given)	84% (inactive)
c1csc(-c2[nH]nc3c2CCc2ccccc2-3)c1	132% (inactive)
CC(C)(C)c1ccc(C(=O)Nc2sc3cc(O)ccc3c2C(N)=O)cc1	43.3% (inactive)
CN(C)c1ccc2cc(-c3ccc(Cl)c(Cl)c3)c(N)nc2c1	10.5% (inactive)
NC(N)=Nc1nc2ccccc2n2c1nc1ccccc12	37.7% (inactive)
C/C(=N\O)c1ccc(NC(=O)CSc2nnc(-c3cc(-c4ccc(S(N)(=O)=O)cc4)nc4ccccc34)n2-c2ccccc2)cc1	24.1% (inactive)
CCc1nnc(NC(=O)c2ccoc2COc2ccccc2)s1	19.3% (inactive)
